In the library only some 11% were active in any assay of this set; here they are far more common.
HP1b chromo inh: blocks HP1-beta chromodomain binding to methylated histone tails; P83916; AlphaScreen HP1-beta / biotin-H3K9me3 peptide binding; Potency, µM (highest dose often 114 µM), without a hit: at the highest dose activity change, negative = inhibition, hits mostly inhibitors; actives 0.56% (n = 390,000); AID 540317; also: potency is read from the fitted curve at half-maximal effect; nearly all actives have a fitted effect of over 70% in size
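AlphaScreen: HP1-beta (50 nM) preformed 30 min with biotin-H3(1-18)K9me3 peptide (50 nM) in PBS pH 7.4, 0.01% Tween-20. Compound added for 30 min at RT, then streptavidin donor/nickel chelate acceptor beads (10 ug/mL) for 30 min.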
G9a block: blocks human histone lysine methyltransferase G9a; Q96KQ7; G9a H3K9 monomethylation, AlphaScreen, 2 h; Potency, µM (top dose mostly 102 µM), inactives show top-dose activity, negative = inhibition, hits mostly inhibitors; actives 8.8% (n = 350,000); AID 504332; also: potency is read from the fitted curve at half-maximal effect; % is scaled to controls: 0 for no effect and ±100 for the full control effect; nearly all actives have a fitted effect of over 75% in size
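Signal arises when biotinylated H3K9 peptide, once monomethylated, bridges streptavidin donor and antibody-captured acceptor beads. Enzyme at 20 nM was preincubated 15 min with test compounds; peptide 500 nM and SAM 20 uM then reacted for 2 h.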
JMJD2A Tudor: JMJD2A Tudor domain (human) inhibition. O75164. AlphaScreen JMJD2A-Tudor / H3K4me3 peptide binding. Potency, µM (doses to about 114 µM), inactives show top-dose activity change, negative = inhibition, hits mostly inhibitors. actives 4.4% (n = 390,000). AID 504339; also: potency is read from the fitted curve at half-maximal effect; % is scaled to controls: 0 for no effect and ±100 for the full control effect; nearly all actives have a fitted effect of over 50% in size
PI5P4Ka inh: blocks human PI5P4K alpha kinase activity | P48426 | PI5P4Kalpha enzyme, ADP-Glo luminescence, 60 min; hits give low values | max response, % | actives 1.2% (n = 330,000) | AID 652105; active = max response of -50% or lower; inconclusive = between -30% and -50%; inactive = -30% or higher; also: value at the top dose of about 77 µM; % is scaled to controls: 0 for no effect and ±100 for the full control effect
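Single end-point luminescence (ADP-Glo) quantified ADP from PI5P4Kalpha turnover; ATP 5 microM final, 1 h at RT, 0.1% CHAPS and 0.28 mM EGTA in HEPES pH 7.4.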
BAZ2B inh: blocks human BAZ2B; Q9UIF8; AID 504333; AlphaScreen BAZ2B-H3K14Ac peptide displacement; actives 4.4% (n = 360,000); Potency, µM (doses to about 114 µM), for the others: top-dose activity change, negative = inhibition, hits mostly inhibitors; also: potency is read from the fitted curve at half-maximal effect; % is scaled to controls: 0 for no effect and ±100 for the full control effect; nearly all actives have a fitted effect of over 60% in size
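Multi-concentration screen (max 110 uM) measuring displacement of acetylated histone H3 peptide from BAZ2B by AlphaScreen, using 50 nM protein, 50 nM peptide and 10 ug/mL streptavidin donor plus Ni-chelate acceptor beads.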
L3MBTL1 inh-1: L3MBTL1 (human) inhibition | Q9Y468 | AID 485360 | Potency, µM (series often up to 57.1 µM), inactives show at the top dose activity, negative = inhibition, usual class: inhibitors | AlphaScreen L3MBTL1–H3K9me1 peptide binding | actives 0.66% (n = 230,000); also: potency is read from the fitted curve at half-maximal effect; % is scaled to controls: 0 for no effect and ±100 for the full control effect; nearly all actives have a fitted effect of over 60% in size
Target sequence (Q9Y468 whole entry, looked up): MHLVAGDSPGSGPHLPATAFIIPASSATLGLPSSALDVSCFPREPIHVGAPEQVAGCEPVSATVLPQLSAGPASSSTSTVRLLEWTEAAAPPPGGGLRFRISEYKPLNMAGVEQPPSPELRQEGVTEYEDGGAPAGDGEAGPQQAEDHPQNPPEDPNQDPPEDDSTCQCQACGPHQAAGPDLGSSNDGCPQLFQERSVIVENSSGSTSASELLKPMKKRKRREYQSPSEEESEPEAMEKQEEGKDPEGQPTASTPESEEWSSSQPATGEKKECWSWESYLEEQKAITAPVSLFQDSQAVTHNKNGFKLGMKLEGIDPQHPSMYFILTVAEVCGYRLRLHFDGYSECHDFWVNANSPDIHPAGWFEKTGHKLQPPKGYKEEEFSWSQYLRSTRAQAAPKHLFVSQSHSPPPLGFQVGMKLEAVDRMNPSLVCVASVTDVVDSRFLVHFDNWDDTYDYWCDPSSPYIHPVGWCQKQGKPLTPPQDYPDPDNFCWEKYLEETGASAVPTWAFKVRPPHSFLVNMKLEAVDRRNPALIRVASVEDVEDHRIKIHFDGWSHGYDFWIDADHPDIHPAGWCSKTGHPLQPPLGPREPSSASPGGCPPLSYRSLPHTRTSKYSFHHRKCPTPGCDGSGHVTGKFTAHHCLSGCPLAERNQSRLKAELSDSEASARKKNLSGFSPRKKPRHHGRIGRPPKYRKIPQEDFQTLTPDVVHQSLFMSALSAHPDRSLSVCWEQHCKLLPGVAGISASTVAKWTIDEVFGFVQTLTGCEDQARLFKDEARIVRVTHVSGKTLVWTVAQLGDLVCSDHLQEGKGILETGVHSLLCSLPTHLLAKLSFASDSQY
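Displacement of a biotinylated histone H3(1-15) peptide monomethylated at Lys9 (75 nM) from L3MBTL1 (50 nM) was measured by AlphaScreen after a 30 min room-temperature compound incubation; cefsulodin titration served as intraplate control.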
L3MBTL1 inh-2: blocks human L3MBTL1 methyl-lysine binding. L3MBTL1 methyl-lysine binding inhibition, biochemical qHTS. shares compounds with L3MBTL1 inh-1. Potency, µM, most hits filed as inhibitors. actives 91% (n = 500); also: potency is read from the fitted curve at half-maximal effect; nearly all actives have a fitted effect of over 70% in size
L3MBTL1 ctr: AlphaScreen signal inhibition, L3MBTL1 hit counter-screen | AID 602224 | AlphaScreen counterscreen, signal inhibition | Potency, µM (top dose mostly 57.1 µM), for the others: at the top dose activity change, negative = inhibition, most hits filed as inhibitors | 500 tested, under 10 active | shares compounds with L3MBTL1 inh-1; also: potency is read from the fitted curve at half-maximal effect; 0% is about no effect
ADP-Glo interf: ADP-Glo luciferase interference, PI5P4K counter-screen; shares compounds with PI5P4Ka inh; ADP-Glo detection counter-screen, luciferase luminescence, no enzyme; Potency, µM (series often up to 76.9 µM), inactives show top-dose activity change, negative = inhibition, most hits filed as inhibitors; 1,100 tested, under 10 active; AID 743285
An asterisk follows results filed as active; ? = inconclusive; / = not tested or not shown; [ ] = remark or other dose. Unless noted, calls follow the shape of the dose curve; as a rule, active = well fitted curve in the direction sought with a large enough effect; inconclusive = small, poorly fitted or top-dose-only effect, or another doubt; inactive = no such curve, though single readings can be large; an effect the other way counts as inactive or inconclusive.

SMILES	HP1b chromo inh	G9a block	JMJD2A Tudor	PI5P4Ka inh	BAZ2B inh	L3MBTL1 inh-1	L3MBTL1 inh-2	L3MBTL1 ctr	ADP-Glo interf
O=C(c1ccccc1)c1ccc2nc(-c3ccco3)c(-c3ccco3)nc2c1	16µM*	3.2µM*	13µM*	-100*	14µM*	7.9µM*	7.5*	-27%	-3%
CCOc1ccccc1CNCc1c(C(=O)O)n(Cc2ccc(F)cc2)c2cc(C)ccc12	-2%	-8%[59 µM]	-16%	/	-6%	/	/	/	/
CCn1c(CCCc2ccc(OC)c(C)c2)n[nH]c1=S	38%	/	?	-9	-11%	-6%	/	/	/
O=C(Nc1nc(-c2ccco2)c(-c2ccco2)s1)c1ccc(F)cc1F	?	10µM*	?	-64*	40µM*	8.9µM*	5.3*	-10%	-9%
COc1ccc(S(=O)(=O)N2CCN(C(=O)c3cc4c(s3)CCC4)CC2)cc1	?	/	7.9µM*	-82*	/	3.5µM*	3.4*	-5%	5%
N#Cc1c(NC(=O)CSc2ncnc3sccc23)oc(-c2ccco2)c1-c1ccco1	?	?	79µM*	-79*	45µM*	13µM*	17*	-12%	4%
CCOC(=O)c1cnc2cc(C)ccn2c1=O	24%	4%[59 µM]	-10%	-20	-3%	1%	/	/	-3%
Cc1cc2nc(SCC(=O)O)nc(C)c2cc1C	16%	9%[12.7 µM]	0%	/	7%	4%	/	/	/
CCN(CC)CCCCCC(=O)Nc1ccccc1C(=O)Nc1ccccc1	16%	0%	-10%	-19	?	-2%	/	/	-4%
COCCCN(C(=O)c1cc(-c2ccco2)nc2ccccc12)c1c(N)n(Cc2ccccc2)c(=O)[nH]c1=O	-12%	45µM*	?	-68*	?	32µM*	19*	6%	-11%
COc1ccc(CCNC(=O)c2cc(Sc3cccc(Cl)c3)nc3ccccc23)cc1OC	31%	0%[59 µM]	-28%	/	1%	/	/	/	/
COc1ccc(N2Cc3cccc(C(=O)N4CCN(C(=O)c5ccco5)CC4)c3C2=O)cc1	?	45µM*	50µM*	-84*	50µM*	28µM*	2.7*	-16%	-5%
CNC(=O)COC(=O)c1cc(-c2ccco2)nc2ccccc12	45µM*	10µM*	20µM*	-87*	50µM*	28µM*	3.4*	2%	1%
O=C(C1=C(O)C(=O)N(CCN2CCOCC2)C1c1ccncc1)c1ccco1 (centres undefined)	8%	?	14%	2	-26%	-1%	/	/	/
CCOc1ccc(Nc2nc(N)c([N+](=O)[O-])c(N3CCOCC3)n2)cc1	-7%	?	-20%	-11	-17%	/	/	/	/
COc1cccc(CNC(=O)CN2C(=O)CSc3c2c(C)nn3-c2ccccc2)c1OC	34%	-1%[59 µM]	-7%	/	-3%	/	/	/	/
O=C(Nc1nc(-c2ccco2)c(-c2ccco2)s1)c1cnccn1	0%	10µM*	-34%	-67*	?	3.5µM*	2.7*	79%	-10%
CCOc1ccc(-c2nc(C(N)=O)c3c(n2)n(-c2ccc4c(c2)OCO4)c(=O)n3CC)cc1	43%	5%[59 µM]	-5%	/	-13%	/	/	/	/
O=c1c2c3c(sc2[nH]c(=S)n1Cc1ccco1)CCC3	2%	14µM*	-16%[11.4 µM]	-59*	45µM*	25µM*	11*	28%	-8%
O=C(NCc1ccco1)c1cc2ccc(O)cc2oc1=O	2%	-26%[59 µM]	-26%	-81*	56µM*	20µM*	9.5*	3%	?
CCCOc1ccc(CNC(=O)c2ccc(C)c(-n3c(C)nc4cccnc43)c2)cc1	32%	-3%[59 µM]	0%	/	-12%	/	/	/	/
O=C(c1ccc(=O)oc1)N1CCCc2ccccc21	-49%	?	50µM*	-57*	45µM*	18µM*	1.5*	-3%	0%
Cc1sc(NC(=O)c2sc3nc4c(C)cccc4cc3c2N)c(C#N)c1C	11%	-89%[2.33 µM]	-31%	-63*	?	18µM*	6.7*	-2%	-6%
CN(CC(=O)Nc1ccc(F)cc1)C(=O)c1cc(-c2ccco2)nc2ccccc12	-14%	-10%[0.501 µM]	?	-66*	40µM*	18µM*	12*	9%	4%
